# Bioassay records: PubChem BioAssay, National Center for Advancing Translational Sciences (NCATS)
# Shiga inhibitor = blocks Shiga toxin action in Vero cells; inhibition, % at 38.7 µM; AID 2315; 290,000 compounds, 9.2% hits; Vero cells, Shiga toxin protein synthesis inhibition reporter; in the data active = inhibition mostly above about 28%, no sharp cut-off; inactive = mostly below about 43%; also: 0% is about no effect
# FMDV inh = blocks foot and mouth disease virus | FMDV antiviral cell-based qHTS | Potency, µM (titrated, usually from 57.9 µM), inactives show top-dose activity change, negative = inhibition, most hits filed as inhibitors | 410,000 compounds, 1.2% hits | AID 1159524; calls by dose curve; tested in HEK293T cells; also: read-out not given here; potency is read from the fitted curve at half-maximal effect; % is scaled to controls: 0 for no effect and ±100 for the full control effect; nearly all actives have a fitted effect of over 45% in size
# Sm TGR inh = inhibitors of Schistosoma mansoni thioredoxin glutathione reductase | Potency, µM (doses to about 114 µM), inactives show top-dose activity change, negative = inhibition, most hits filed as inhibitors | 360,000 compounds, 3% hits | purified TGR, DTNB reduction, TNB absorbance 405 nm | Q962Y6; active = well fitted inhibition curve with a large enough effect; inconclusive = small, poorly fitted or top-dose-only effect; inactive = no such curve, though single readings can be large or run the other way; also: potency is read from the fitted curve at half-maximal effect; % is scaled to controls: 0 for no effect and ±100 for the full control effect; nearly all actives have a fitted effect of over 60% in size
#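 Kinetic colorimetric format: TGR-catalysed, NADPH-driven DTNB reduction monitored via TNB absorbance. Enzyme dispensed at 20 nM; compound exposure 15 min at room temperature before reaction start.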
# Cycloheximide cs = counter-screen hit for Shiga toxin inhibitors, cycloheximide | 300,000 compounds, 12% hits | max response, % | AID 2314 | cell reporter, cycloheximide protein synthesis inhibition counterscreen; in the data active = max response mostly above about 13%, no sharp cut-off; inactive = mostly below about 14%; also: read at 38.3 µM for the half of the compounds with a filed dose; 0% is about no effect
# Active calls of the source: *; i = inactive; ? = inconclusive; · = no result shown; + = active, no number; ! = not active in a repeat. Shown are actives, neighbours in structure and some others; about 12% of the full set was active somewhere.
SMILES,Shiga inhibitor,FMDV inh,Sm TGR inh,Cycloheximide cs
O=C(Nc1ccc2c(c1)CCC2)c1cnn2c1NC(c1ccco1)CC2C(F)(F)F (centres undefined),90*,-4%,-27%,52*
CC1(C)N=C(N)N=C(N)N1c1ccc(CCCCc2ccccc2)cc1,·,3.5µM*,·,·
O=C(Nc1sc2c(c1C(=O)O)CCCC2)C(=O)N1CCOCC1,33*,21%,-3%,20*
Cc1cccc(N2CCC(N=CN(C)C)=N2)c1,100*,24%,-30%,41*
CCOc1ccc(NC(=O)c2c(NCc3sccc3C)sc3c2CCCCC3)cc1,·,23%,7.9µM*,·
O=C(COc1ccccc1[N+](=O)[O-])c1ccccc1,25,15%,·,25*
CC(=O)Nc1cccc(/C(C)=N/Nc2nc3ccccc3s2)c1,113*,-42%,0%,39*
COc1ccc(NC(=O)C2CCN(S(=O)(=O)c3ccc4c(c3)CCCC(=O)N4)CC2)cc1OC,·,-14%,13%,·
CCOC(=O)c1cc(-c2ccccc2)sc1NC(=O)C(C)C,10,-10%,0%,4
NC(N)=Nc1ccc2[nH]c3c(c2c1)C[C@@]1(O)[C@H]2Cc4ccc(O)c5c4[C@@]1(CCN2CC1CC1)[C@H]3O5,-7,?,0.79µM*,-7
O=C(Nc1ccc(NC(=O)c2ccccc2F)cn1)c1ccco1,36,-43%,11%,18*
c1ccc(CCNc2ncnc3scc(C4COc5ccccc5O4)c23)cc1 (centres undefined),-4,28µM*,5%,-3
Brc1ccccc1-n1nnc(-c2ccnc3ccccc23)n1,22,27%,0%,19*
O=C(CSc1nc2ccccc2o1)Nc1nc2ccc(Br)cc2s1,93,-11%,0%,22
COc1ccc(NC(=O)c2cc3sccc3n2Cc2ccc(F)cc2)cc1OC,55,28%,13%,25*
N/C(=N\OC(=O)N1CCOCC1)c1ccc(Br)cc1,62,26%,9%,53*
O=C(N/N=C/c1c(F)cccc1Cl)c1cc(C2CC2)[nH]n1,77*,0%,1%,30*
Cc1ccc(CSc2nc(=O)c3c(C)cc(C)nc3n2C2CC2)cc1,·,?,-3%,·
COc1ccc(CC(=O)Nc2c3c(nn2C(C)(C)C)CS(=O)(=O)C3)cc1OC,-7,-2%,35µM*,1
CCCOc1cccc(C(=O)Nc2cccc(NC(=O)c3ccco3)c2)c1,67,-25%,5%,14*
Cc1ccc(N(CC(=O)Nc2ccc(-c3nc4ccc(C)cc4s3)cc2)S(C)(=O)=O)cc1,117*,19%,17%,58*
COc1cc2c(cc1OC)C1O[C@](CCCCN3C(=O)c4ccccc4C3=O)(C2)OC2=C1C(=O)c1ccccc1C2=O,i,·,4µM*,-1
Cc1ccc2c(c1)N(CC(=O)Nc1ccccc1C(F)(F)F)C(=O)c1cccnc1O2,·,0%,-1%,·
CC1Cc2cc(-c3csc(NC(=O)CCl)n3)ccc2N1C(=O)C1CC1 (centres undefined),·,45%,·,·
Cc1ccc(NC(=O)c2cc3c(s2)CCC3)cc1S(=O)(=O)N1CCOCC1,-10,?,8%,1
SMILES,Shiga inhibitor,FMDV inh,Sm TGR inh,Cycloheximide cs
C/C(=N/Nc1nc(-c2ccccc2)cc(-c2ccc(F)cc2)n1)c1cccc(N)c1,9,8%,-9%,16
COc1ccc(OCCSc2nnc(CC(=O)Nc3cccc(Cl)c3Cl)n2C)cc1,36,9%,-27%,23*
O=C(c1ccccc1)c1ccc(Cn2cc(-c3ccccc3)nn2)cc1,57*,-6%,4%,24*
O=C1NCCN(Cc2c(F)cccc2Cl)C1CC(=O)N1CCCCO1 (centres undefined),35,-1%,-16%,1
CCOc1ccccc1C(=O)N1CCc2cc(OC)c(OC)cc2C1COc1ccc(OC)cc1 (centres undefined),·,-29%,-1%,·
O=C(c1ccc2c(c1)N(Cc1ccccc1F)C(=O)c1ccccc1S2(=O)=O)N1CCC(Cc2ccccc2)CC1,·,1%,-1%,·
CCc1ccc2oc(-c3ccc(C)c(NC(=O)c4cc([N+](=O)[O-])ccc4N4CCOCC4)c3)nc2c1,·,-8%,1%,·
Cc1ccc(SCCC(=O)Nc2ccccc2C(=O)NC(C)C)cc1,-6,-13%,0%,4
Cn1c(/C=C/c2ccccc2)nc2ccccc21,-13,-81%,10%,11
Cc1c(C(=O)NN)nn(-c2ccc(Cl)cc2)c(=O)c1C#N,-18,13µM*,-14%,-16
O=C(CSc1nc2ccccc2c(=O)n1Cc1ccco1)NCc1ccco1,18,·,40µM*,21
Cc1ccc(NC(=O)c2ccc(CNS(=O)(=O)c3ccc4c(c3)C(C)(C)C(=O)N4C)cc2)cc1C,·,35µM*,1%,·
CCCOc1ccccc1C(=O)N1CCCCC1CCN1CCCCC1 (centres undefined),-3,3%,-1%,-4
COC(=O)C1=C(C)NC(C)=C(C(=O)OC)C1c1ccc(-c2cccc(Cl)c2Cl)o1,-8,-5%,?,-7
Cc1nc2ccccc2c(=O)n1/N=C/c1ccco1,13,13%,-14%,11
O=C(Nc1ccc2oc(-c3ccncc3)nc2c1)c1ccc([N+](=O)[O-])o1,53*,8%,-13%,32*
O=C(C[n+]1cccc2ccccc21)c1ccccc1,26,-4%,-5%,6
CCCNC(=O)C(NS(=O)(=O)c1ccc2c(c1)c(=O)n(C)c(=O)n2C)c1ccccc1 (centres undefined),0,-6%,0%,15*
C=CCNc1nc(Nc2ccc(OC)cc2)nc(OC)n1,42,14%,0%,8
COc1cccc(/C=N/NC(=O)CNC(=O)c2ccco2)c1O,54,13%,7%,15*
CCc1ccc(C(=O)c2cn(CC(=O)Nc3ccc4c(c3)OCCO4)c3ccc(CC)cc3c2=O)cc1,·,-16%,-4%,·
CCCCNC(=O)CS(=O)Cc1nc(-c2cccs2)oc1C (centres undefined),-22,0%,6.3µM*,-7
CCOc1cccc(CNC(=O)c2ccc(N3CCCC3)c(NC(=O)NCc3ccc(F)cc3)c2)c1,·,-27%,6%,·
CC(=O)OCCBr,-4,·,·,-3
C=CCNc1nc(-c2ccc(Cl)cc2)cs1,130*,13%,-1%,64*
COc1ccc(-n2c(CCC(=O)O)ccc2-c2ccccc2)cc1,17,9%,40µM*!,8
Clc1ccc(CSc2nc3ncccc3[nH]2)cc1,·,15%,1%,·
Cc1csc(NC(=O)CSc2nc3sc(C)c(C)c3c(=O)[nH]2)n1,26,-9%,-1%,2
COc1ccc(NC(=S)NC(=O)Cc2ccccc2)c(OC)c1,·,24%,10µM*,-2
COc1ccccc1Nc1ncnc2ccccc12,35,10%,-14%,17*
